Reference: PubChem BioAssay AID686979 (National Center for Advancing Translational Sciences (NCATS), 2013)
Among all 420,000 compounds or so, about 50,000 (12%) were called active. Not shown: some 26% with an inconclusive outcome. This excerpt belongs to a sample that is enriched for actives. A number with no mark means an inactive call. Calls come from the whole dose curve; as a rule, active = well fitted inhibition curve with a large enough effect; inconclusive = small, poorly fitted or top-dose-only effect; inactive = flat fitted curve, though single readings scatter.

Assay: qHTS for Inhibitors of human tyrosyl-DNA phosphodiesterase 1 (TDP1): qHTS in cells in presence of CPT; note: nearly all actives have a fitted effect of over 55% in size
Conditions: chicken DT40 Tdp1-/-;hTDP1 cells + 20 nM CPT, ATP luminescence, 48 h; series mostly up to 46.2 µM; activity change, negative = growth inhibition: at the top concentration
Procedure, shortened: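 Cell growth measured by CellTiter-Glo luminescence after a minimum 48 h, 37 C compound exposure with 20 nM CPT in Tdp1-knockout DT40 cells stably expressing hTDP1, seeded 400/well; qHTS titration format.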
% is set by controls: 0 for no effect and ±100 for the full control effect; potency is the fitted concentration of half-maximal effect.

| SMILES | Potency | activity change, negative = growth inhibition [%] |
| --- | --- | --- |
| CCC(=O)c1ccc(OCC(=O)OCC(=O)NC2CCCCCC2)cc1 | – | -25.7 |
| COc1ccc(CCNS(=O)(=O)c2ccc(Cl)s2)cc1OC | – | -20.2 |
| COc1cc2ccccc2cc1C(=O)Nc1ccncc1 | – | -17.4 |
| Cn1c(=O)c2c(SCC(=O)NCC3CCCO3)nc(CC(C)(C)C)nc2n(C)c1=O (stereo not drawn) | – | -18.2 |
| CC(O)CN(Cc1ccc(Cl)cc1)CC(C)O (stereo not drawn) | – | 1.11 |
| Oc1cc(O)c2c(c1)OC(c1ccc(O)c(O)c1)C(O)C2 (stereo not drawn) | – | -17.7 |
| CCOc1ccccc1-c1cc(C(=O)N2CCOCC2)c2ccccc2n1 | – | -24.5 |
| COc1cccc(NC(=S)NC(=O)c2c(Cl)c(C)nn2C)c1 | – | 3.79 |
| N#Cc1cccc(NC(=O)CCC2CCCC2)c1 | – | -0.0634 |
| c1ccc(-c2nc(NCc3ccco3)c3ccccc3n2)cc1 | 16.4 µM (active) | – |
| COc1ccccc1-c1nc(C#N)c(N2CCC(C(N)=O)CC2)o1 | – | -18.9 |
| CC(=O)c1ccc(Oc2cc(C)nc(-n3nc(C)cc3C)n2)cc1 | 0.731 µM (active) | – |
| CN1CCN(NC(=O)c2ccc(S(=O)(=O)N3CCCCCC3)cc2)CC1 | – | 5.37 |
| O=C(Cn1c2[n+](c3ccc(C(F)(F)F)cc31)CCCCC2)Nc1c(F)cccc1F | – | 0.326 |
| Cc1cc(NC(=O)c2ccc(F)cc2)ccc1NC(=O)c1ccco1 | – | -1.79 |
| CC(=O)Nc1ccc(S(=O)(=O)N(C)c2ccc(OCC(=O)OCC(=O)N3CCCCC3)cc2)cc1 | – | 5.25 |
| Cc1cc2oc(=O)cc(CN3CCN(S(=O)(=O)c4cccs4)CC3)c2cc1C(C)C | 23.1 µM (active) | – |
| CN(CC(=O)Nc1ccc(Cl)cc1)C(=O)c1ccc(COc2ccccc2)cc1 | – | -24.6 |
| CCC(CC)c1nnc(NC(=O)C2=COCCO2)s1 | – | 11.4 |
| CCOC(=O)C1=C(C)Nc2nc3ccccc3n2C1c1cccs1 (stereo not drawn) | – | 0.312 |
| O=C(c1ccc(Cl)cc1)N1N=C(c2ccccn2)CC1(O)C(F)(F)F (stereo not drawn) | 25.9 µM (active) | – |
| COc1cc(NS(=O)(=O)c2ccc(N=Cc3c(C)[nH]n(-c4ccccc4)c3=O)cc2)nc(OC)n1 | – | -16.6 |
| O=C(Cc1ccccc1)NNS(=O)(=O)c1ccc([N+](=O)[O-])cc1 | – | -20.3 |
| CC(CCc1ccccc1)NC(=O)COC(=O)c1ccc(F)cc1 (stereo not drawn) | inactive | – |
| COc1ccc(CCNC(=O)CCc2ccccc2O)cc1OC | – | -0.264 |
| Cc1cc(C(=O)N/N=C/c2ccc(N3CCOCC3)cc2)c(C)o1 | – | -6.34 |
| CC(=O)c1ccc(NC(=O)COc2ccccc2-c2nc(-c3ccccc3)no2)cc1 | – | 4.35 |

| SMILES | Potency | activity change, negative = growth inhibition [%] |
| --- | --- | --- |
| Cc1cccc(-n2ccnc2SCC(=O)Nc2cccc3ccccc23)c1C | 23.1 µM (active) | – |
| O=C(NCCCn1ccnc1)c1cc(Br)c(Br)s1 | – | 4.77 |
| Cc1ccc(S(=O)(=O)CCC(=O)Nc2nnc(CC(C)C)s2)cc1 | 20.6 µM (active) | – |
| Cc1csc2nc(COC(=O)c3ccc(NC(=O)COc4ccccc4F)cc3)cc(=O)n12 | 18.4 µM (active) | – |
| CCn1cc(CN2CCC(n3nccc3NC(=O)CCCc3ccccc3)CC2)c(C)n1 | – | 8.22 |
| C=C1CCN([C@H](C(=O)NCc2cc(OC)c(OC)c(OC)c2)C(C)C)S(=O)(=O)c2ccccc21 | – | -1.11 |
| COc1ccc(OC)c(NC(=O)c2cc(-c3cc(F)ccc3OCC3CCCO3)n[nH]2)c1 (stereo not drawn) | 8.2 µM (active) | – |
| O=c1[nH]c(/C=C\c2cccc(C(F)(F)F)c2)nc(O)c1[N+](=O)[O-] | – | 2.35 |
| O=C(O)/C=C/C(=O)NNc1ccc([N+](=O)[O-])cc1 | 20.6 µM (active) | – |
| CCCCC1(C(=O)OCC)NC(c2ccc(O)cc2)C2C(=O)N(c3ccccc3)C(=O)C21 (stereo not drawn) | 14.6 µM (active) | – |
| C#CC(C)(C)NC(=O)c1cnc(-c2ccccc2)nc1-c1ccccc1 | – | -19.4 |
| Cc1ccc(NC(=O)C(c2ccccc2)N2CCN(C(=O)c3ccco3)CC2)cc1 (stereo not drawn) | – | -20.2 |
| CCn1ccnc1CN(C)C(=O)c1cc(COc2ccc(-n3cncn3)cc2)on1 | – | -21.3 |
| CCOc1ncccc1C(=O)Nc1ccc(S(=O)(=O)Nc2nc(C)cc(C)n2)cc1 | – | -17 |
| Cc1ccc(/C=C/C(=O)OCC(=O)NCc2ccc(Cl)cc2)o1 | – | 1.25 |
| CCOc1ccc(S(=O)(=O)NCCC(=O)NCC2CCCO2)cc1 (stereo not drawn) | – | 4.72 |
| Cc1c(C(=O)N2CCCC2)c(S(=O)(=O)NCC(C)c2ccccc2)c(C)n1C (stereo not drawn) | – | -3.17 |
| CNC(=S)N1CCN(c2ccccn2)CC1 | – | -0.34 |
| COc1ccccc1-c1noc(CSc2nc(C)cc(=O)[nH]2)n1 | – | 8.99 |
| CN1OC[C@@H]2CN(C(=O)c3cccc4ccccc34)[C@H](c3ccc(N4CCCCC4)cc3)C[C@@H]21 | – | -8.28 |
| Nc1nc(CSc2nnnn2-c2ccccc2)nc(Nc2ccccc2)n1 | – | -16 |
| CCOc1ccc(NC(=O)Cn2c(C)ccc(C#N)c2=O)cc1 | – | -0.0068 |
| COc1ccc(S(=O)(=O)N2CCC(C(=O)NCCC(=O)Nc3ccccc3OC)CC2)cc1 | – | -19 |
| CCOC(=O)N1CCN(C(=O)C(=O)Nc2sc3c(c2C#N)CC(C)(C)OC3)CC1 | – | -9.35 |
| CCCCN(CC)CCCNC(=O)Cn1ncc2c([nH]c3ccc(C)cc32)c1=O | – | -20 |
| CC[C@@]12C(=O)N(c3ccccc3)C(=O)N1[C@H](c1ccc(Br)cc1)[C@@H]1C(=O)N(C(C)(C)C)C(=O)[C@@H]12 | 16.4 µM (active) | – |
